Test [1] has as its target Serine/threonine-protein kinase MRCK beta (Homo sapiens) (UniProt Q9Y5S2). Particulars: at 1 µM.
For test [2] the target is unchanged. Particulars: at 10 µM.
The target in test [3] is Ribosomal protein S6 kinase alpha-5 (Homo sapiens) (UniProt O75582). To be noted: at 1 µM.
Test [4] shares this target. Particulars: at 10 µM.
The target in test [5] is Ribosomal protein S6 kinase alpha-4 (Homo sapiens) (UniProt O75676). To be noted: at 1 µM.
The target is the same in test [6]. To be noted: at 10 µM.
For test [7], the target named is SRSF protein kinase 3 (Homo sapiens) (UniProt Q9UPE1). Particulars: at 1 µM.
For test [8] the target is unchanged. Particulars: at 10 µM.
Test [9] deals with T1, Serine/threonine-protein kinase 4 (Homo sapiens) (UniProt Q13043).
T1 sequence (whole entry): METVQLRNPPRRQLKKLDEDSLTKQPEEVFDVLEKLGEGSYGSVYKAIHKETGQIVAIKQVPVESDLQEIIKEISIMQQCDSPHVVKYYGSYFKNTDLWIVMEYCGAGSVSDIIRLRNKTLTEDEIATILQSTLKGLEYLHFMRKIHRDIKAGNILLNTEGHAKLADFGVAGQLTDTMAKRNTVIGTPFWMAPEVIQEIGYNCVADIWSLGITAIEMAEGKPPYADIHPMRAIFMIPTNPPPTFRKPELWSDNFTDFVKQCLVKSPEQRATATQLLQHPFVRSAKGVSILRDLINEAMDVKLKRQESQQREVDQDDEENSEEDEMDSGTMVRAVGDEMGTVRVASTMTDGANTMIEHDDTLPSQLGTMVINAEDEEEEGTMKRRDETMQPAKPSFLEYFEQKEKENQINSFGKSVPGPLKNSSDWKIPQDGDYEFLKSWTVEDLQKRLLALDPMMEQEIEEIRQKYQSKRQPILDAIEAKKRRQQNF
To be noted: at 1 µM.

The target in test [10] is T1, Serine/threonine-protein kinase 4 (Homo sapiens). To be noted: at 10 µM.

SMILES strings stand for the structures.

Sequence of Serine/threonine-protein kinase MRCK beta (Homo sapiens) (Q9Y5S2 whole entry): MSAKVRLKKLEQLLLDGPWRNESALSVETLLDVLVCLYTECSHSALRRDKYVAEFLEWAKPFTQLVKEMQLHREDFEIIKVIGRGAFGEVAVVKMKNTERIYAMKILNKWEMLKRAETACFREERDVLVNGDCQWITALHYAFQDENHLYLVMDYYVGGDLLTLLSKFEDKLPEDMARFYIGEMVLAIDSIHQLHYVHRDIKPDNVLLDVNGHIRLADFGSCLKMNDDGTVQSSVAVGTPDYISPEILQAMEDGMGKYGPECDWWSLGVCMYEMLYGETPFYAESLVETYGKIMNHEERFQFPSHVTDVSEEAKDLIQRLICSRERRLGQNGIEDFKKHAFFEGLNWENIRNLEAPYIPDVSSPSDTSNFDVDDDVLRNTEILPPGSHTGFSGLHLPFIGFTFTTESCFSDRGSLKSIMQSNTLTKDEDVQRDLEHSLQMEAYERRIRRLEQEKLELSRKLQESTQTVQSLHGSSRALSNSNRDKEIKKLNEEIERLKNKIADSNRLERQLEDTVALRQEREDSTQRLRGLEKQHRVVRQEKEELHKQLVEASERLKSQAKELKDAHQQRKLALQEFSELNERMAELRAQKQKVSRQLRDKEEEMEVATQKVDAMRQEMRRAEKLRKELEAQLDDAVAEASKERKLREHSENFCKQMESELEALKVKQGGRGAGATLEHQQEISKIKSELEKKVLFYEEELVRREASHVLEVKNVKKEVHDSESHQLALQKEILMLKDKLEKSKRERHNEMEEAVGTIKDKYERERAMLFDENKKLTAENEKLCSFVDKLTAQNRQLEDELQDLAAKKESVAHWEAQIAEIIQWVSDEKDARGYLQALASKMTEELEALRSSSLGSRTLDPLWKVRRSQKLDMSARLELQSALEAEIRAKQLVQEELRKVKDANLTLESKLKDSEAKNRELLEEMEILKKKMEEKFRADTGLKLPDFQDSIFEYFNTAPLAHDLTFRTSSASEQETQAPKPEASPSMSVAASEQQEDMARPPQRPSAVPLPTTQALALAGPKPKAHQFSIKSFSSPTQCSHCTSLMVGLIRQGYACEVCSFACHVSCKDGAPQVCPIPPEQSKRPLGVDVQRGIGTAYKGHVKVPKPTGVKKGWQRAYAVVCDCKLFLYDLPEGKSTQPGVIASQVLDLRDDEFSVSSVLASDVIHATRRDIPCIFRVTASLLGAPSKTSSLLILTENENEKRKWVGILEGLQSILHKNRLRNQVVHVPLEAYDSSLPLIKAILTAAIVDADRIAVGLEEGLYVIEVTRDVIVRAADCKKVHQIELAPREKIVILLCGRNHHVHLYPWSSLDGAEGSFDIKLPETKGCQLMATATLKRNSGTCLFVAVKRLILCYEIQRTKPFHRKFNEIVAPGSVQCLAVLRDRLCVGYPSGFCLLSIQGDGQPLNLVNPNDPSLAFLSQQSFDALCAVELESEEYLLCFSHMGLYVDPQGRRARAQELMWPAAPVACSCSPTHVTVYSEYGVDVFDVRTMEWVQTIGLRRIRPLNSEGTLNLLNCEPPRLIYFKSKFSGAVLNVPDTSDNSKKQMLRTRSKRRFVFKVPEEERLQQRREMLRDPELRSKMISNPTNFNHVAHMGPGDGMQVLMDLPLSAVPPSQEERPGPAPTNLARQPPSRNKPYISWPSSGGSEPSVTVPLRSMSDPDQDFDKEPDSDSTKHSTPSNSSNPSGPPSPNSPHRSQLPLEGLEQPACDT
Sequence of Ribosomal protein S6 kinase alpha-4 (Homo sapiens) (O75676 whole entry, looked up): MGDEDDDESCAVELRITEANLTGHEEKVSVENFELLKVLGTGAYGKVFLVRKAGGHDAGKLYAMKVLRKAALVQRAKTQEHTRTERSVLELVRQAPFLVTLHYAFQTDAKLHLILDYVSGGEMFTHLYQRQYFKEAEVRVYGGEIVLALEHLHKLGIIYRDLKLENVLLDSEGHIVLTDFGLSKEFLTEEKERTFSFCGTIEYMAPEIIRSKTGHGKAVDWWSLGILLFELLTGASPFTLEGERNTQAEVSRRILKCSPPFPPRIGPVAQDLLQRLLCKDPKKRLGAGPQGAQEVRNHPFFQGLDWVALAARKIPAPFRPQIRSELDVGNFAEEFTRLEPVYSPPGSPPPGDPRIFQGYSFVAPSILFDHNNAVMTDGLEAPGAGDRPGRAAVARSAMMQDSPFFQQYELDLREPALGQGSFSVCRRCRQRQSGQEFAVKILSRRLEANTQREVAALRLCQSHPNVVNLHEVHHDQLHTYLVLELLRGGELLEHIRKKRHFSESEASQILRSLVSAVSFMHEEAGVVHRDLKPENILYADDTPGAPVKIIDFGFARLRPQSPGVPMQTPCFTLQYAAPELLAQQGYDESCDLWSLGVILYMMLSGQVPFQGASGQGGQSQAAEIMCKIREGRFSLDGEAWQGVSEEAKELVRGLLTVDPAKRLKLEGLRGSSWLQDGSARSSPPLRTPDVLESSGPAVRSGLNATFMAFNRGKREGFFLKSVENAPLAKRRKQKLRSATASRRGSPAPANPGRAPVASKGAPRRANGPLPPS
Sequence of SRSF protein kinase 3 (Homo sapiens) (Q9UPE1 whole entry): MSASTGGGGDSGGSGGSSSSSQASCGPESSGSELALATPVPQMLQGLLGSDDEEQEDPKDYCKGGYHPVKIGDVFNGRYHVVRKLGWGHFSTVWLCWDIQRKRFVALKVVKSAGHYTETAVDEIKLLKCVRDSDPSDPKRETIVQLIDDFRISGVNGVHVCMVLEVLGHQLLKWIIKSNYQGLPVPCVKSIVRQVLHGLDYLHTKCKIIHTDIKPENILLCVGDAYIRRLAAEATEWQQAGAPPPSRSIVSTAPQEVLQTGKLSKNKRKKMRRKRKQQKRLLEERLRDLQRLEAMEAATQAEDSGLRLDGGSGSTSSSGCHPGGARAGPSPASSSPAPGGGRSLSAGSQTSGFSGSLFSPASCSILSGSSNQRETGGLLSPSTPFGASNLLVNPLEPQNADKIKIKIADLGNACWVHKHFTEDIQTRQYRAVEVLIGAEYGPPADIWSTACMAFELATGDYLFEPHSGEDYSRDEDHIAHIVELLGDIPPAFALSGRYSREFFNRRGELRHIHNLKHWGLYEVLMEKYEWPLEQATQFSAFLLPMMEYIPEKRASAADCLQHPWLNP
Sequence of Ribosomal protein S6 kinase alpha-5 (Homo sapiens) (O75582 whole entry, looked up): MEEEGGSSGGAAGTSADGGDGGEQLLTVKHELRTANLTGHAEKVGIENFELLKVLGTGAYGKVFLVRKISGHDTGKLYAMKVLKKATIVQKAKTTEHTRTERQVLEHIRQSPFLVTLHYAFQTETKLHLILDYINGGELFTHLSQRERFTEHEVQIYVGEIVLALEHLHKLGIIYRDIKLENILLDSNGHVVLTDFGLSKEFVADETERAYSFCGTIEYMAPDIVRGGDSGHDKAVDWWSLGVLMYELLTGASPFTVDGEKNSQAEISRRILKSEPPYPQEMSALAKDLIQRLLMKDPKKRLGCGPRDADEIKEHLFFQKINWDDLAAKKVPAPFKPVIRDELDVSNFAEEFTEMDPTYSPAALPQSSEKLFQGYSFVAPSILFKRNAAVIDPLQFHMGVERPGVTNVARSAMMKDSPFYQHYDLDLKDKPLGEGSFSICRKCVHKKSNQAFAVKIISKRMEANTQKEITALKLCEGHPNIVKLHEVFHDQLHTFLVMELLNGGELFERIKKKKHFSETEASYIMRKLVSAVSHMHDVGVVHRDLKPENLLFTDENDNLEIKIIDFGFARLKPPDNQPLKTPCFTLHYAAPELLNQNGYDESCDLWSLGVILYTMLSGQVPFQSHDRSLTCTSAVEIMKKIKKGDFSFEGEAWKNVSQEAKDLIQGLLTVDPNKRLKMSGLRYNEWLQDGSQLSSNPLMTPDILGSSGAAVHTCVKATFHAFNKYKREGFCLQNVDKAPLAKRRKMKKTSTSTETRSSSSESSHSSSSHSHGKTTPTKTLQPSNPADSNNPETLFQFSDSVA

The residual activity is the signal under treatment as a percentage of the control signal. Turning to `Oc1n[nH]c2nnc(-c3c(-c4ccccc4)nn4ccccc34)cc12`, the residual activity in test [1] was 88%; in [2] it was 83%; in [3], 109%; in test [4], 111%; in [5], 92%; in test [6], 87%. The residual activity in [7] was 98%; in test [8], 73%; in test [9], 72%; in test [10] it was 96%.
Consider `CN(C)CCCn1cc(C2=C(c3c[nH]c4ccccc34)C(=O)NC2=O)c2ccccc21`, for which the residual activity amounted to 40% in [2]; 24% in [3]; 4% in test [4]; 18% in test [5]; 3% in test [6]; 113% in test [7]. In addition, the residual activity in [8] was 55%; in [9], 40%; in test [10], 9%.
Consider `O=[N+]([O-])c1ccc(-c2nc(-c3ccc(F)cc3)c(-c3ccncc3)[nH]2)cc1`, for which the residual activity is 91% in test [1]; 89% in [2]; 108% in test [3]; 119% in [4]; 87% in [5]; 85% in test [6]. For the same molecule, the residual activity in test [7] worked out at 105%; in test [8] it was 104%; in test [9] it was 74%; in [10] it was 114%.
On to `NC(=O)c1ccc2[nH]c(-c3ccc(Oc4ccc(Cl)cc4)cc3)nc2c1`, for which the residual activity in [1] turned out to be 94%; in [2], 106%; in [3], 115%; in test [4] it was 139%; in test [5] it was 94%; in test [6], 102%. The residual activity in [7] was determined as 98%; in test [8], 72%; in test [9], 97%; in test [10] it was 87%.
Turning to `CCOc1cc2ncnc(Nc3cccc(Br)c3)c2cc1OCC`, the residual activity in test [1] came to 84%; in test [2], 72%; in test [3], 117%; in test [4] it was 101%; in [5], 105%; in test [6] it was 88%. Further, the residual activity in [7] amounted to 113%; in test [8], 76%; in test [9], 83%; in test [10], 61%.
With `O=C1c2ccccc2-[n+]2ccc3c([nH]c4ccccc43)c21`, the residual activity in [1] turned out to be 90%; in test [2] it was 85%; in test [3] it was 104%; in test [4], 110%; in test [5], 97%; in [6], 90%. The residual activity in [7] is 106%; in [8], 99%; in test [9] it was 108%; in [10] it was 94%.
On to `O=C(Nc1cccc(Nc2cc(Nc3cccc(C(F)(F)F)c3)ncn2)c1)C1CC1`, for which the residual activity in test [1] was 86%; in test [2], 89%; in [3], 124%; in test [4] it was 107%; in [5], 96%; in [6], 101%. Also, the residual activity was 102% in test [7], 25% in test [8], 99% in test [9] and 87% in test [10].
As for `Nc1cccc(-c2cc3c(Oc4cccc(O)c4)ncnc3[nH]2)c1`, the residual activity came out at 95% in test [1]; 84% in test [2]; 98% in test [3]; 117% in test [4]; 90% in test [5]; 68% in test [6]. Also, the figures for the residual activity in [9] and in [10] were 73% and 74%, respectively.
Take `Cc1cccc(-c2[nH]c(C(C)(C)C)nc2-c2ccc3c(c2)OCO3)n1`: the residual activity in test [1] was 83%; in test [2], 86%; in test [3], 135%; in test [5], 97%; in [6] it was 104%; in test [9] it was 102%. The residual activity in test [10] was 105%.
On to `CC(C)n1cnc2c(NCc3ccccc3)nc(NCCCO)nc21`, for which the residual activity is 88% in [1]; 88% in test [2]; 110% in test [3]; 110% in test [4]; 102% in test [5]; 97% in test [6]. For the same molecule, the residual activity turned out to be 106% in [7], 76% in test [8], 102% in test [9] and 102% in [10].
For the molecule `O=C1Nc2cc(Br)ccc2/C1=C1/Nc2ccccc2/C1=N\O`, the residual activity was 83% in test [1]; 87% in test [2]; 72% in test [3]; 78% in test [4]; 60% in test [5]; 55% in test [6]. Further, the residual activity was 93% in [7], 102% in test [8], 8% in [9] and -1% in test [10].
Turning to `COc1cc2ncc(-c3ccccc3)nc2cc1OC`, the residual activity came out at 98% in test [1]; 79% in test [2]; 83% in test [5]; 88% in [6]; 134% in test [7]; 92% in [8].
Consider `Oc1c2ccccc2c2c3c(cccc13)N=N2`, for which the residual activity in [1] came to 90%; in [2] it was 95%; in test [3], 93%; in test [4] it was 69%; in test [5] it was 76%; in [6], 36%. Also, the residual activity in test [7] was 90%; in test [8], 82%; in test [9], 52%; in test [10], 21%.
Consider `Cc1nc2cc3nc(-c4cccs4)cnc3cc2n1C`, for which the residual activity in test [1] came out at 105%; in test [2], 100%; in test [3], 129%; in test [4], 101%; in test [5], 101%; in test [7] it was 117%. Besides, the residual activity in [8] came to 88%; in test [9] it was 105%; in [10], 94%.
Regarding `CC(=O)O/N=C1\C(=C2\C(=O)Nc3cc(Br)ccc32)Nc2ccccc21`, the residual activity in test [1] was 96%; in [2], 91%; in test [3], 99%; in test [4], 85%; in [5], 100%; in test [6], 74%. Besides, the residual activity is 96% in test [7], 102% in test [8], 50% in [9] and 23% in [10].
On to `CN(C)c1ccc(/C=C2\C(=O)Nc3ccccc32)cc1`, for which the residual activity in test [1] was 106%; in test [2] it was 102%; in test [3] it was 116%; in test [4], 79%; in [5] it was 87%; in test [6] it was 57%. Further, the residual activity in test [7] stood at 103%; in test [8], 80%; in [9], 95%; in test [10] it was 74%.
In the case of `COc1ccc(C(=O)Nc2sc3c(c2C(N)=O)CCCC3)cc1OC`, the residual activity amounted to 89% in test [1]; 74% in [2]; 123% in test [3]; 88% in test [4]; 91% in test [5]; 99% in test [6]. Moreover, the residual activity in test [7] worked out at 104%; in test [8] it was 93%; in test [9], 92%; in [10], 95%.

For the origin of these results see ChEMBL document CHEMBL2218924, “A broad activity screen in support of a chemogenomic map for kinase signalling research and drug discovery” (Biochem J, 2013).
